Results: the supplement of paper PMC10849652
The full data set covers some 7,900 targets. This sample favours those with a hit. About 0.6% of all pairs of compound and target were hits.

Legend:
Experiment in all cases: log2 fold change, soluble protein after heating vs DMSO (PISA); higher = thermal stabilisation; K562 cells, 10 uM, 30 min; active = over 0.2 and 3.5 SD of the protein, either way, in both replicates (recomputed)
[1] = compound: CC[C@@H]1C(=O)N(C)c2cnc(Nc3ccc(C(=O)NC4CCN(C)CC4)cc3OC)nc2N1C1CCCC1
Summary of the method: (§1)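 Quantification of soluble protein used TMTpro 16plex LC-MS/MS, with channel sums equalised. Samples were the supernatant after 21,000xg for 90 min of pooled aliquots from K562 cells (2×10^6 cells/mL) treated with 10 μM compound for 30 min, heated for 3 min over 48°C-58°C, and extracted in PBS with 0.5% NP-40 at 4°C. Values, from duplicates, describe thermal stability against control samples on a log2 fold-change scale.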

volasertib = compound: CC[C@@H]1C(=O)N(C)c2cnc(Nc3ccc(C(=O)N[C@H]4CC[C@H](N5CCN(CC6CC6)CC5)CC4)cc3OC)nc2N1C(C)C [volasertib]
Summary of the method: as §1

[2] = compound: CC[C@H](C)N1C=C(C2=C(C=C(C=C21)C3=CN=C(C=C3)N4CCNCC4)C(=O)NCC5=C(C=C(NC5=O)C)C)C
Summary of the method: as §1

epoxomicin = compound: CC[C@H](C)[C@@H](C(=O)N[C@@H]([C@@H](C)O)C(=O)N[C@@H](CC(C)C)C(=O)[C@]1(CO1)C)NC(=O)[C@H]([C@@H](C)CC)N(C)C(=O)C [epoxomicin]
Summary of the method: as §1

[3] = compound: CCn1c(C(=O)N(C2CC2)C2CC2)cc2c3c(ncn3C)c(Nc3cc(C)n(C)n3)nc21
Summary of the method: as §1

[4] = compound: CCn1cc(-c2ccnc3[nH]c(-c4cccc(CN(C)C)c4)cc23)c(-c2ccc(NC(=O)N(C)C)cc2)n1
Summary of the method: as §1

[5] = compound: CN(C)CC(=O)Nc1ccc2[nH]c(=O)c3ccccc3c2c1
Summary of the method: as §1

rosiglitazone = compound: CN(CCOC1=CC=C(C=C1)C[C@H]2C(=O)NC(=O)S2)C3=CC=CC=N3 (racemic) [rosiglitazone]
Summary of the method: as §1

[6] = compound: CN1C2=C(C3=C1C(=O)N(N=C3)CC4=CC(=CC=C4)N)SC(=C2)S(=O)C
Summary of the method: as §1

[7] = compound: CN1CCC(CNc2ccc3ncc(-c4cccc(OC(F)(F)F)c4)n3n2)CC1
Summary of the method: as §1

saracatinib = compound: CN1CCN(CCOc2cc(OC3CCOCC3)c3c(Nc4c(Cl)ccc5c4OCO5)ncnc3c2)CC1 [saracatinib]
Summary of the method: as §1

sotrastaurin = compound: CN1CCN(c2nc(C3=C(c4c[nH]c5ccccc45)C(=O)NC3=O)c3ccccc3n2)CC1 [sotrastaurin]
Summary of the method: as §1

alvocidib = compound: CN1CC[C@H](c2c(O)cc(O)c3c(=O)cc(-c4ccccc4Cl)oc23)[C@H](O)C1 [alvocidib]
Summary of the method: as §1

Tubastatin A = compound: CN1CCc2c(c3ccccc3n2Cc2ccc(C(=O)NO)cc2)C1 [Tubastatin A]
Summary of the method: as §1

[8] = compound: CNC(=O)C1=CC=CC=C1NC2=NC(=NC=C2Cl)NC3=C(C=C(C=C3)N4CCOCC4)OC
Summary of the method: as §1

defactinib = compound: CNC(=O)c1ccc(Nc2ncc(C(F)(F)F)c(NCc3nccnc3N(C)S(C)(=O)=O)n2)cc1 [defactinib]
Summary of the method: as §1

rucaparib = compound: CNCc1ccc(-c2[nH]c3cc(F)cc4c3c2CCNC4=O)cc1 [rucaparib]
Summary of the method: as §1

[9] = compound: CNc1nc(-c2ccc3c(N)n[nH]c3c2)cc(N2C[C@@H](C(=O)NC3CCCCC3)CC[C@H]2C)n1
Summary of the method: as §1

encorafenib = compound: COC(=O)N[C@@H](C)CNc1nccc(-c2cn(C(C)C)nc2-c2cc(Cl)cc(NS(C)(=O)=O)c2F)n1 [encorafenib]
Summary of the method: as §1

[10] = compound: COC(=O)[C@H](CCSC)NC(=O)C1=C(C=C(C=C1)NC[C@H](CS)N)C2=CC=CC=C2
Summary of the method: as §1

Measured: log2 fold change

ATP11A (UniProt P98196)
inactive: [1] 0.266 | volasertib 0.058 | [2] -0.094 | epoxomicin 0.001 | [3] 0.026 | [4] -0.022 | [5] 0.031 | rosiglitazone 0.045 | [6] -0.083 | [7] 0.084 | saracatinib 0.082 | sotrastaurin 0.094 | alvocidib 0.059 | Tubastatin A 0.007 | [8] -0.002 | defactinib -0.093 | rucaparib 0.192 | [9] 0.044 | encorafenib 0.008 | [10] 0.017

AMFR (UniProt Q9UKV5)
Sequence of UniProt Q9UKV5 (Q9UKV5 whole entry, looked up): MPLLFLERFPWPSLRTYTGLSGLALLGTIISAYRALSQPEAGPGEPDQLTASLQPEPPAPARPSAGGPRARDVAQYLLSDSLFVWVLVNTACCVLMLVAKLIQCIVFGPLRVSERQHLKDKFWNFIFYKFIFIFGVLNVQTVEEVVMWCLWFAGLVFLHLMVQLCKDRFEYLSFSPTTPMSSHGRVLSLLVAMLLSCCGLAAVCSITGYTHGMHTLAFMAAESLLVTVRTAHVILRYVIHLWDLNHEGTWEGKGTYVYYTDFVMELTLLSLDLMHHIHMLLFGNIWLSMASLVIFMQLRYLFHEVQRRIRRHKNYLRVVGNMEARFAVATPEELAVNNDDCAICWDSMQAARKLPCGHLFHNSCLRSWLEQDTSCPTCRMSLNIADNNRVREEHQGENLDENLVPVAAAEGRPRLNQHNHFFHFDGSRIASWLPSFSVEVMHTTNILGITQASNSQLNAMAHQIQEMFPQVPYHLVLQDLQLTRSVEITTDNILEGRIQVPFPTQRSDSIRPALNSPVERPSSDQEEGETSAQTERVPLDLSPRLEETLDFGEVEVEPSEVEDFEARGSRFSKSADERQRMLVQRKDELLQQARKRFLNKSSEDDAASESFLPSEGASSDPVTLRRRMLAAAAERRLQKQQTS
inactive: [1] -0.205 | volasertib -0.215 | [2] 0.044 | epoxomicin 0.049 | [3] -0.059 | [4] 0 | [5] -0.007 | rosiglitazone 0.022 | [6] 0.01 | [7] -0.055 | saracatinib -0.06 | sotrastaurin -0.056 | alvocidib -0.021 | Tubastatin A -0.016 | [8] 0.088 | defactinib -0.043 | rucaparib 0.011 | [9] -0.015 | encorafenib 0.033 | [10] 0.008

ATP13A3 (UniProt Q9H7F0)
active: [7] -0.401
inactive: [1] -0.085 | volasertib 0.077 | [2] 0.016 | epoxomicin 0 | [3] -0.014 | [4] -0.022 | [5] -0.012 | rosiglitazone 0.128 | [6] -0.011 | saracatinib -0.029 | sotrastaurin 0.048 | alvocidib -0.159 | Tubastatin A 0.002 | [8] -0.005 | defactinib -0.014 | rucaparib 0.091 | [9] 0.013 | encorafenib 0.037 | [10] 0.037

ASS1 (UniProt P00966)
Sequence of UniProt P00966 (P00966 whole entry, looked up): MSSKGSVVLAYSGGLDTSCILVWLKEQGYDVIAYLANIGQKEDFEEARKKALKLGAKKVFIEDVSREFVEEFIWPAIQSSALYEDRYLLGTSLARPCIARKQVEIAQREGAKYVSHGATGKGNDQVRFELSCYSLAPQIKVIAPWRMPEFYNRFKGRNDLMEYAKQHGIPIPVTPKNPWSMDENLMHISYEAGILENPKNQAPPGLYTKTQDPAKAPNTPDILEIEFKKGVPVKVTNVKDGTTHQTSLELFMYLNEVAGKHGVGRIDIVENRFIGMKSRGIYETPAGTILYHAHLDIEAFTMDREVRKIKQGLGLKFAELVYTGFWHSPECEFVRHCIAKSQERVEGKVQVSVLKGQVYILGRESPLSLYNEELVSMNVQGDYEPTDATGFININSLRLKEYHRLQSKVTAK
inactive: [1] 0.02 | volasertib 0.024 | [2] 0.412 | epoxomicin 0.025 | [3] -0.024 | [4] 0.04 | [5] -0.072 | rosiglitazone 0.071 | [6] 0.025 | [7] -0.005 | saracatinib 0.062 | sotrastaurin 0.088 | alvocidib -0.098 | Tubastatin A -0.183 | [8] -0.047 | defactinib -0.007 | rucaparib 0.11 | [9] -0.122 | encorafenib -0.018 | [10] 0.045

ACADVL isoform 3 (UniProt P49748)
Sequence of UniProt P49748 (P49748 whole entry, looked up): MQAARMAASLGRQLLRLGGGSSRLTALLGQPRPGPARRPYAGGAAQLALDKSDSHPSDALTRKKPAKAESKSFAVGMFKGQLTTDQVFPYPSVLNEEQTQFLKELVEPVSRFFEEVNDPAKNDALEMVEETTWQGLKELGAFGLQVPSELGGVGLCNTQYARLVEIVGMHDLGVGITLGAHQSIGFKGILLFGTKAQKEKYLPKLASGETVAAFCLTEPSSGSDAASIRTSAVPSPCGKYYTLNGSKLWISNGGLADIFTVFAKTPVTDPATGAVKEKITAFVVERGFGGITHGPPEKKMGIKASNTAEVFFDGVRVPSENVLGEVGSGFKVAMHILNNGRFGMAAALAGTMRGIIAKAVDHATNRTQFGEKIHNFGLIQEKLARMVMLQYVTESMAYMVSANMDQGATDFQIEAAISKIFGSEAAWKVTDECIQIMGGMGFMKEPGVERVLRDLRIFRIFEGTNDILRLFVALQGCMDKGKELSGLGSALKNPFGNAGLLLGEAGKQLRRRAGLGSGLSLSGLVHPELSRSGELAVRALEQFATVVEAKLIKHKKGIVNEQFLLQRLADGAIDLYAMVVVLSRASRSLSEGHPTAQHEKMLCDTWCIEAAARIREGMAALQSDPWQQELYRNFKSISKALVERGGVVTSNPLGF
inactive: [1] 0.119 | volasertib 0.099 | [2] -0.007 | epoxomicin 0.025 | [3] 0.008 | [4] -0.014 | [5] 0.004 | rosiglitazone -0.004 | [6] -0.054 | [7] -0.045 | saracatinib 0.027 | sotrastaurin 0.056 | alvocidib -0.031 | Tubastatin A -0.028 | [8] -0.022 | defactinib -0.011 | rucaparib -0.007 | [9] 0.008 | encorafenib -0.021 | [10] -0.001

ACSL3 (UniProt O95573)
inactive: [1] -0.062 | [2] 0.022 | epoxomicin 0.048 | [3] -0.049 | [4] -0.042 | [5] 0.024 | [6] -0.036 | [7] -0.1 | saracatinib 0 | sotrastaurin -0.014 | alvocidib -0.037 | Tubastatin A -0.022 | [8] -0.008 | defactinib -0.043 | rucaparib -0.002 | [9] 0.041 | encorafenib 0.008 | [10] -0.01
active: volasertib -0.23 | rosiglitazone 0.642

AARSD1 isoform 3 (UniProt Q9BTE6)
Sequence of UniProt Q9BTE6 (Q9BTE6 whole entry, looked up): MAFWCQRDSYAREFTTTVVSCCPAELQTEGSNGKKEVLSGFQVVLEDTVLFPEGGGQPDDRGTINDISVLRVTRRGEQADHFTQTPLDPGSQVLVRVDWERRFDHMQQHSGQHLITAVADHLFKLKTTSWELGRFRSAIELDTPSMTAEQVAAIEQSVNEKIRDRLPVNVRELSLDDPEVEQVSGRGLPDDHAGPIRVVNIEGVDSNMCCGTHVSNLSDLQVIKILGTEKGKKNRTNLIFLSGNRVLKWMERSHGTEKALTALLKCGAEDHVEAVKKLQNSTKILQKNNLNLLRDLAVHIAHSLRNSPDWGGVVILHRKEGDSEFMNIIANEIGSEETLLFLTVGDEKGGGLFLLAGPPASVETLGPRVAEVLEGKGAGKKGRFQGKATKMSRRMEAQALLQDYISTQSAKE
inactive: [1] -0.081 | [2] 0.019 | epoxomicin 0.083 | [3] 0.009 | [4] -0.01 | [5] 0.037 | rosiglitazone 0.05 | [6] 0.02 | [7] 0.021 | saracatinib -0.009 | sotrastaurin -0.113 | alvocidib -0.016 | [8] 0.081 | defactinib -0.071 | rucaparib -0.077 | [9] -0.037 | encorafenib 0.08 | [10] 0.004
active: volasertib -0.27 | Tubastatin A -0.336

ACAD9 (UniProt Q9H845)
Sequence of UniProt Q9H845 (Q9H845 whole entry, looked up): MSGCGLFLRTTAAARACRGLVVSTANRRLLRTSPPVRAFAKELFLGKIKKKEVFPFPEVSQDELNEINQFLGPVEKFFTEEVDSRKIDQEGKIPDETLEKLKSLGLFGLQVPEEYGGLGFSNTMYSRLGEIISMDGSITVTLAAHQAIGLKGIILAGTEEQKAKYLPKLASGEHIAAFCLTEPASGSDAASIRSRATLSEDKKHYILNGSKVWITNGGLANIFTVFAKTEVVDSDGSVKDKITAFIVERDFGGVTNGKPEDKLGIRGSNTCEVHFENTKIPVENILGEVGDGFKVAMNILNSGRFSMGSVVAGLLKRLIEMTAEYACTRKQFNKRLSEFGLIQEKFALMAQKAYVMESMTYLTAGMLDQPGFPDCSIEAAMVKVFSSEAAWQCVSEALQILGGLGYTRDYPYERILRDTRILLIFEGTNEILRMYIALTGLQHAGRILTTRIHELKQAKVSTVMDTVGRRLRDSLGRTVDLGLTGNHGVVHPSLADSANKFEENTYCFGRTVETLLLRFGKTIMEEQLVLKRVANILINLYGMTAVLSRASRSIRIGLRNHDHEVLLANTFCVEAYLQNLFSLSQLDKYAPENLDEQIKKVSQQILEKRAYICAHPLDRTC
inactive: [1] 0.03 | volasertib 0.024 | [2] -0.039 | epoxomicin 0.015 | [3] 0.006 | [4] 0.014 | [5] 0.022 | rosiglitazone -0.016 | [6] -0.032 | [7] -0.002 | saracatinib 0.008 | sotrastaurin 0.004 | alvocidib -0.012 | Tubastatin A -0.041 | [8] -0.001 | defactinib -0.026 | rucaparib -0.038 | [9] -0.025 | encorafenib -0.004 | [10] -0.015

BAIAP2 (UniProt Q9UQB8)
Sequence of UniProt Q9UQB8 (Q9UQB8 whole entry, looked up): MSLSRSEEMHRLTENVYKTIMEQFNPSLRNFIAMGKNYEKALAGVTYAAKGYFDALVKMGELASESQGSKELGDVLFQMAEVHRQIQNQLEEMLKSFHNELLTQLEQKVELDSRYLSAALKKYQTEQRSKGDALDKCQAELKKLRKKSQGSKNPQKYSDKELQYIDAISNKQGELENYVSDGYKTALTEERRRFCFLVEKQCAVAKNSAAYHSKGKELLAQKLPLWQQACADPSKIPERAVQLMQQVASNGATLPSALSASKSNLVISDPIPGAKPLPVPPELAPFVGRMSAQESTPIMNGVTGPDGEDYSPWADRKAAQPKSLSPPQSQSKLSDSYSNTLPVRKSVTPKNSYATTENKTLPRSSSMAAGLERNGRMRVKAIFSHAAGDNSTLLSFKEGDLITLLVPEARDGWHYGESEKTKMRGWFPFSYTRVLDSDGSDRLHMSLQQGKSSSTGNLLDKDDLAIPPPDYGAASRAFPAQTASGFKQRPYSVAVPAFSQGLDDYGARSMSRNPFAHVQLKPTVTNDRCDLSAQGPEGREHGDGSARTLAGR
inactive: [1] -0.045 | volasertib -0.089 | [2] 0.082 | epoxomicin 0.14 | [3] -0.011 | [4] -0.05 | [5] -0.019 | rosiglitazone 0.038 | [6] -0.015 | [7] -0.142 | saracatinib 0.009 | sotrastaurin -0.016 | alvocidib -0.017 | Tubastatin A 0.036 | [8] -0.103 | defactinib -0.097 | rucaparib 0.014 | [9] -0.017 | encorafenib 0.006 | [10] -0.022

AKT2 (UniProt P31751)
inactive: [1] -0.017 | volasertib -0.253 | [2] 0.128 | epoxomicin 0.079 | [3] -0.061 | [4] -0.175 | [5] -0.026 | rosiglitazone 0.082 | [6] -0.038 | [7] -0.119 | saracatinib -0.012 | sotrastaurin -0.068 | alvocidib -0.005 | Tubastatin A 0.01 | [8] 0.042 | defactinib -0.009 | rucaparib -0.058 | [9] -0.102 | encorafenib 0.015 | [10] 0.013

ATOX1 (UniProt O00244)
Sequence of UniProt O00244 (O00244 whole entry, looked up): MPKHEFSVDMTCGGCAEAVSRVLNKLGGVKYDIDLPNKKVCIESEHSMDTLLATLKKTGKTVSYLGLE
inactive: [1] 0.009 | volasertib 0 | [2] -0.015 | epoxomicin 0.107 | [3] 0.016 | [4] -0.079 | [5] 0.056 | rosiglitazone 0.012 | [6] -0.023 | [7] 0.094 | saracatinib -0.042 | sotrastaurin -0.054 | alvocidib -0.106 | Tubastatin A 0.062 | [8] 0.001 | defactinib -0.117 | rucaparib -0.09 | [9] -0.046 | encorafenib 0.047 | [10] -0.105

ANP32E (UniProt Q9BTT0)
Sequence of UniProt Q9BTT0 (Q9BTT0 whole entry, looked up): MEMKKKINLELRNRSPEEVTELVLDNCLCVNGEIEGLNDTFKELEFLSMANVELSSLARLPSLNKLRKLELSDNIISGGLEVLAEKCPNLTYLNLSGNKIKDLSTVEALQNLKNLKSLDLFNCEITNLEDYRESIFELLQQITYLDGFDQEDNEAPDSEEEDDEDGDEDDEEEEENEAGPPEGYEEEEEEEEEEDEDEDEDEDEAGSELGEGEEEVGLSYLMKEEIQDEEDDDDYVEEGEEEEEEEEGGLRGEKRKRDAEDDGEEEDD
active: volasertib -0.499
inactive: [1] -0.132 | [2] 0.04 | epoxomicin 0.054 | [3] -0.085 | [4] -0.128 | [5] -0.051 | rosiglitazone -0.025 | [6] -0.058 | [7] -0.147 | saracatinib 0.006 | sotrastaurin -0.105 | alvocidib -0.109 | Tubastatin A 0.052 | [8] 0.041 | defactinib -0.239 | rucaparib -0.108 | [9] -0.06 | encorafenib 0.159 | [10] -0.022

ATP13A2 (UniProt Q9NQ11)
inactive: [1] -0.141 | volasertib -0.103 | [2] -0.074 | epoxomicin 0.003 | [3] 0.012 | [4] -0.031 | [5] -0.002 | rosiglitazone 0.066 | [6] 0.058 | saracatinib 0.061 | sotrastaurin 0.036 | alvocidib 0.023 | Tubastatin A 0.026 | [8] 0.015 | defactinib -0.116 | rucaparib 0 | [9] 0.039 | encorafenib -0.027 | [10] 0.026
active: [7] -0.509

ATP6V1F isoform 2 (UniProt Q16864)
Sequence of UniProt Q16864 (Q16864 whole entry, looked up): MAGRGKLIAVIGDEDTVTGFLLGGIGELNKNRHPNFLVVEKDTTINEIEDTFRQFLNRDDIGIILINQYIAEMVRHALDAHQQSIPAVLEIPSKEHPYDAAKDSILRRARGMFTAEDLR
inactive: [1] 0.01 | volasertib -0.036 | [2] -0.043 | [3] -0.02 | [4] 0.02 | [5] 0.165 | rosiglitazone 0.003 | [6] 0.033 | [7] 0.056 | saracatinib -0.198 | sotrastaurin 0.092 | alvocidib -0.174 | Tubastatin A 0.11 | [8] 0.031 | defactinib 0.007 | rucaparib -0.037 | [9] -0.129 | encorafenib -0.039 | [10] 0.238
active: epoxomicin 0.525

ARL6IP4 (UniProt Q66PJ3)
Sequence of UniProt Q66PJ3 (Q66PJ3 whole entry, looked up): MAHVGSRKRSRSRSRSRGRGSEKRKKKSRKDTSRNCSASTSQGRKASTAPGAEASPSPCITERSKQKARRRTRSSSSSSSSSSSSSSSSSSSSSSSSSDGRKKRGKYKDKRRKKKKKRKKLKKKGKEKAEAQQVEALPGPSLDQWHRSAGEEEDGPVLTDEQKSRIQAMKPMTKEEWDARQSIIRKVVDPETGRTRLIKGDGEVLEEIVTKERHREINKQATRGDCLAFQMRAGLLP
inactive: [1] 0.008 | volasertib -0.009 | [2] -0.023 | epoxomicin 0.014 | [3] 0.015 | [4] -0.025 | [5] 0.001 | rosiglitazone 0.017 | [6] -0.065 | [7] 0.01 | saracatinib -0.026 | sotrastaurin 0.023 | alvocidib -0.024 | Tubastatin A -0.024 | [8] -0.05 | defactinib -0.038 | rucaparib 0.01 | [9] -0.002 | encorafenib -0.059 | [10] 0.016

BCLAF1 (UniProt Q9NYF8)
Sequence of UniProt Q9NYF8 (Q9NYF8 whole entry, looked up): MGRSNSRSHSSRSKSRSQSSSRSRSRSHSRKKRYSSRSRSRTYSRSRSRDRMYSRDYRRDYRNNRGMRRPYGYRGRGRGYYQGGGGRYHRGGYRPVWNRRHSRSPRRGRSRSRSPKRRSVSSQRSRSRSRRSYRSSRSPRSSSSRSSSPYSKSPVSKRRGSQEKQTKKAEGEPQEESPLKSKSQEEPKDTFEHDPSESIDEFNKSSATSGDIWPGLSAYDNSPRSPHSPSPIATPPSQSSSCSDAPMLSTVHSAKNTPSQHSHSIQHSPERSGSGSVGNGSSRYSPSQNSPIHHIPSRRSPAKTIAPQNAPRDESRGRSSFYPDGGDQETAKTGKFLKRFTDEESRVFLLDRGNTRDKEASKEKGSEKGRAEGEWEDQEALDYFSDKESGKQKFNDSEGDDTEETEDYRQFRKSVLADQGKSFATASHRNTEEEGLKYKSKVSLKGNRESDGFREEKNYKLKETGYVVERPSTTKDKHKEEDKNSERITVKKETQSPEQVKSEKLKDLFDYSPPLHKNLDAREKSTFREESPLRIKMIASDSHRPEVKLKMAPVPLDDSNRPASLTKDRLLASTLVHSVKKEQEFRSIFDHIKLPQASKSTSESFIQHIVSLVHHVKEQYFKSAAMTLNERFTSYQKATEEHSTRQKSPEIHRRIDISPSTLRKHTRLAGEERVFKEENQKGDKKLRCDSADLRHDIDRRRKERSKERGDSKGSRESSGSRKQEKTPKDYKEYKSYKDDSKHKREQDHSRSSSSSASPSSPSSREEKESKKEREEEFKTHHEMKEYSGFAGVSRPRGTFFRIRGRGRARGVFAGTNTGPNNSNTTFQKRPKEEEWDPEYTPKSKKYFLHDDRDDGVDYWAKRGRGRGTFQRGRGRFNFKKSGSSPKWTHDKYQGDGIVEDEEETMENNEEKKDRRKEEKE
inactive: [1] -0.089 | volasertib -0.08 | [2] 0.024 | epoxomicin -0.027 | [3] -0.016 | [4] -0.002 | [5] 0.099 | rosiglitazone 0.018 | [6] -0.015 | [7] 0.024 | saracatinib -0.033 | sotrastaurin 0.039 | alvocidib -0.271 | Tubastatin A 0.184 | [8] -0.275 | defactinib -0.382 | rucaparib 0.017 | [9] -0.057 | encorafenib 0.013 | [10] -0.028
